Results: PubChem BioAssay AID485281 (National Center for Advancing Translational Sciences (NCATS), 2010)
Out of some 350,000 compounds screened, about 260 (0.074%) were called active. Roughly 8% stayed inconclusive and do not appear here. This is one part of a sample in which actives are shown more often than they occur. Calls follow the shape of the dose curve; as a rule, active = well fitted inhibition curve with a large enough effect; inconclusive = small, poorly fitted or top-dose-only effect; inactive = no such curve, though single readings can be large or run the other way.

target: Ferritin light chain (Equus caballus) (UniProt P02791); assay: qHTS Assay for Identification of Novel General Anesthetics; conditions: apoferritin/1-aminoanthracene competitive binding, fluorescence; series mostly up to 77.5 µM; activity change, negative = displacement: at the top concentration; also: nearly all actives have a fitted effect of over 20% in size
Sequence (P02791 2-175 limits assumed): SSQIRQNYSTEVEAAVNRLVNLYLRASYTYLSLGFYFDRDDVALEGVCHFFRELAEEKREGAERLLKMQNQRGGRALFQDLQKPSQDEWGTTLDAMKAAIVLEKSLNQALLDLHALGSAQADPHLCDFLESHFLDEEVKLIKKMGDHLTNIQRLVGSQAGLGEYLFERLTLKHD
Excerpt: Source: NIH Chemical Genomics Center [NCGC]
Assay Submitter: Roderic Eckenhoff, University of Pennsylvania
Screening Center PI: Christopher P. Austin, NIH
Probe Development: NIH Chemical Genomics Center [NCGC]
Anesthetic development has remained a largely empirical process. There are growing concerns about the cognitive effects of known general anesthetics and acceleration of the onset of neurodegenerative disease. The compounds' toxicity and multiple specific binding targets in the mammalian brain [4] has made them less attractive as drug leads. In this assay, a GABAergic mimetic model system, apoferritin and a profluorescent 1-aminoanthracene ligand (1-AMA), was used to construct a competitive binding assay for identification of novel general anesthetics. The assay was validated for 1-AMA using other known anesthetics, such as isoflurane (CID:3763) and propofol (CID: 4943), [6].
[1] S.L. Bianchi, T. Tran, C. Liu, S. Lin, Y. Li, J.M. Keller, R.G. Eckenhoff, and M.F. Eckenhoff, Brain and behavior changes in 12-month-old Tg2576 and nontransgenic mice exposed to anesthetics. Neurobiol Aging 29 (2008) 1002-10.
[2] Z. Xie, Y. Dong, U. Maeda, R.D. Moir, W. Xia, D.J. Culley, G. Crosby, and R.E. Tanzi, The inhalation anesthetic isoflurane induces a vicious cycle of apoptosis and amyloid beta-protein accumulation. J Neurosci 27 (2007) 1247-54.
[3] P. Honegger, and J.M. Matthieu, Selective toxicity of the general anesthetic propofol for GABAergic neurons in rat brain cell cultures.
[4] M.F. Eckenhoff, K. Chan, and R.G. Eckenhoff, Multiple specific binding targets for inhaled anesthetics in the mammalian brain. J Pharmacol Exp Ther 300 (2002) 172-9.
[5] C.A. Butts, J. Xi, G. Brannigan, A.A. Saad, S.P. Venkatachalan, R.A. Pearce, M.L. Klein, R.G. Eckenhoff, and I.J. Dmochowski, Identification of a fluorescent general anesthetic, 1-aminoanthracene. Proc Natl Acad Sci U S A 106 (2009) 6501-6.
[6] W.A. Lea, J. Xi, A. Jadhav, L. Lu, C.P. Austin, A. Simeonov, and R.G. Eckenhoff, A high-throughput approach for identification of novel general anesthetics. PLoS One 4 (2009) e7150.
Three uL of reagents (free 1-AMA (50% saturated solution of 1-aminoanthracene
in PBS) in columns 3, 4 as negative control and 1-AMA/apoferritin mixture (10 uM horse-spleen apoferritin in 50% saturated 1-aminoanthracene in PBS) in columns 1, 2, 5-48) was dispensed into 1536-well Greiner black assay plates. Compounds (23 nL) were transferred via Kalypsys pintool equipped with 1,536-pin array (10 nL slotted pins, V&P Scientific, San Diego, CA). Titration of the positive control, propofol, were delivered via pin transfer from separate control plates to the 2nd column of each assay plate. The starting concentration of the control, dissolved in DMSO, was at 160 mM, followed by two-fold dilution points in duplicate, for a total of 16 concentrations. The plates were incubated for 10 min at room temperature, and then read on an EnVision HTS multilabel reader (Perkin-Elmer, Waltham, MA) (end point read, 3 min/plate) using Fura2 BFP excitation filter (380 nm, bandwidth 10 nm) and fluorescein emission filter (535 nm, bandwidth 25 nm) set. A LANCE/DELFIA dichroic mirror with a cutoff wavelength at 400 nm was used to maximize signal accuracy and strength. Vehicle-only plates, with DMSO being pin-transferred to the entire column 5-48 compound area, were inserted uniformly at the beginning and the end of each library in order to monitor for and record any shifts in the background. Activity was computed as the normalized fluorescence response relative to free 1-AMA and 1-AMA/apoferritin complex values. Concentration-effect relationships were derived by using curve fitting algorithms developed in-house (http://ncgc.nih.gov/pub/openhts/). A four parameter Hill equation was fitted to the concentration-response data by minimizing the residual error between the modeled and observed responses.
% is scaled to controls: 0 for no effect and ±100 for the full control effect; potency is read from the fitted curve at half-maximal effect.

Activity change, negative = displacement, inactive:
COc1cc2c(cc1OC)C(COc1ccc(F)cc1)N(C(=O)c1ccccc1F)CC2 (stereo not drawn) -10%
CN1C(=O)c2ccccc2Sc2ccc(NC(=O)Cc3ccc(Cl)cc3)cc21 -9.63%
Cc1nc2nc(NCc3cccc(Br)c3)[nH]n2c(=O)c1Cc1ccccc1 -2.1%
CCCCc1nn2c(=O)cc(COC(=O)c3ccc(NC(=O)c4ccccc4C)cc3)nc2s1 -0.216%
Nc1nc(SC23CC4CC(CC(C4)C2)C3)ns1 -7.75%
CCOc1ccc(N(C)S(=O)(=O)c2cc(-c3cnc(C)o3)ccc2OC)cc1 -4.52%
O=C(Cn1nc(C(F)(F)F)c2c1CCCC2)Nc1ccc(Cl)cc1 -13.6%
CCN1CCN(c2ncc3c(n2)CC(c2ccccc2O)CC3=O)CC1 (stereo not drawn) -14.1%
CC(C)(C)OC(=O)NCCCCCC(=O)N/N=C/c1coc2ccccc2c1=O 5.44%
CC1Cc2ccccc2N1C(=O)CSc1nnc(C2CC2)n1C (stereo not drawn) -5.61%
O=c1cc(-c2ccccc2)n2c(SCc3ccccc3)nnc2[nH]1 44%
CCCOc1ccc(C(=O)Nc2ccc3oc(-c4cccc(Cl)c4Cl)nc3c2)cc1 3.64%
COc1ccc(Nc2ncc3c(n2)CCN(C(=O)OC(C)(C)C)C3)cc1 -0.4%
NC(=O)Nc1ccccc1C(=O)NCCc1ccccc1 6.37%
COc1ccc(C)cc1NC(=O)COCc1cc(-c2cccs2)on1 3.35%
COc1ccc(-c2nc3nc(C)cc(C)n3c2Nc2c(C)cccc2C)cc1 275%
Cc1ccccc1CNC(=O)C(=O)NCC(c1cccs1)S(=O)(=O)c1cccs1 (stereo not drawn) 46.9%
COc1ccc2ncc3c(-c4ccc(C)c(C)c4)nn(CC(=O)NC4CCCC4)c3c2c1 -5.23%
CCCSc1nsc(N)n1 -16.3%
CCOC(=O)c1ccc(CN(Cc2ccccc2)S(=O)(=O)c2ccc(Cl)cc2)cc1 52.1%
CSc1ccc(CCNC(=O)c2ccc3c(c2)nc2n3CCOC2)cc1 2.01%
CN(C(=O)CSc1nc2ccccc2n1Cc1ccccc1C#N)c1ccccc1 78.3%
O=C(Nc1ccccc1N1CCCC1)c1ccc2ccccc2c1 -13.8%
CCc1ccccc1OCCSc1nc(-c2cccs2)nc2cc(=O)[nH]n12 -9.64%
COc1cccc(Cn2c(SCc3ccc(C(=O)N4CCC(C)CC4)cc3)nc3ccncc32)c1 72.3%
O=C(NCc1ccccc1)C(=O)NCC(c1ccco1)S(=O)(=O)c1ccc(Cl)cc1 (stereo not drawn) 0.676%
Cc1cccc(C(=O)Nc2ccc(S(=O)(=O)N3CCCCC3c3cccnc3)cc2)c1 (stereo not drawn) 8.01%
COc1ccccc1N1CCN(CCCNC(=O)c2cnn(-c3ccccc3Cl)c2C2CCN(C(=O)OC(C)(C)C)CC2)CC1 -12.6%
Cc1c(NC(=S)NCc2ccc(F)cc2)cccc1[N+](=O)[O-] -8.7%
Cc1cc(F)ccc1NC1(c2ccccc2)C(=O)c2ccccc2C1=O -6.15%
CC(=O)N1CCCc2cc(S(=O)(=O)N3CCC(C(=O)NCc4ccc(C)cc4)CC3)ccc21 -10.5%
COc1cc(NC(=O)c2cc3ccc4cccnc4c3[nH]2)cc(OC)c1OC -13.1%
COc1ccc(N2CCN(S(=O)(=O)c3ccc(-c4coc(C)n4)cc3)CC2)cc1 -0.187%
CNC(=O)c1ccc(-c2nc(CN3CCc4ccccc43)c(C)o2)cc1 -15.1%
COc1ccc(N(CC(=O)NCCc2ccc(Cl)cc2)S(=O)(=O)c2c(C)nn(C)c2C)cc1 -5.18%
COc1ccc(-c2noc(CSc3nc4ccc(C)cc4[nH]3)n2)cc1 -17.7%
COc1ccc(Nc2cc(C(=O)NCCCN(C)c3ccccc3)c3ccccc3n2)c(OC)c1 50%
COc1ccc(-n2ccnc(NCCc3ccc(Cl)cc3)c2=O)cc1OC -7.82%
CCOc1ccc(C(=O)/C=C/c2cn(CC(O)CN3CCCCCC3)c3ccccc23)cc1 (stereo not drawn) -7.92%
CCc1cccc(NC(=O)CSc2nccn2C)c1 -12.6%
CC1=C(C(=O)OCC2CCCCC2)C(c2c(F)cccc2Cl)CC(=O)N1 (stereo not drawn) -17.3%
Cc1ccc(NC(=O)CSc2nc3c([nH]c4ccccc43)c(=O)n2-c2ccccc2)c(C)c1 -3.33%
CCOC(=O)C1CCN(c2csc3ccc(C)cc3c2=O)CC1 -6.57%
COc1ccc(CNC(=O)CSCc2nc(-c3ccccc3F)oc2C)cc1 -12.4%
O=C(NCC(c1ccc2c(c1)OCO2)N1CCN(c2ccccc2)CC1)C(=O)Nc1ccccc1F (stereo not drawn) -2.09%
CC(=O)N1CCc2cc(S(=O)(=O)NC(Cc3ccccc3)C(=O)NCc3ccc(C)cc3)ccc21 (stereo not drawn) -6.46%
Cn1c(C(=O)N2CCC(C(=O)N3CCN(c4ccccc4)CC3)CC2)cc2sccc21 1.34%
COc1ccc(CNC(=O)Cc2coc3ccc(C(C)C)cc23)cc1 3.71%
CCCn1c2ccccc2c2cnn(CC(=O)N(CC)c3cc(C)ccc3C)c(=O)c21 -5.87%
CCC(=O)N1c2ccccc2CC1C(=O)N1CCN(c2ccccc2F)CC1 (stereo not drawn) -12.2%
COc1ccc(-c2cn3c(C)c(C(=O)Nc4cc(C)cc(C)c4)sc3n2)cc1 1.93%
COc1ccc(Cl)cc1NC(=O)CCn1c(=O)c2cccn2c2ccccc21 1.18%
O=C(CCC(=O)N1CC2CCCN2c2ccccc21)NCc1ccccc1Cl (stereo not drawn) -0.193%
Cn1cc(S(=O)(=O)N2CCCCCC2)cc1C(=O)N1CCN(c2ccc(F)cc2)CC1 -7.65%

Potency, active:
Nc1ccc(C(=O)OCC(=O)NC2CCCc3ccccc32)cc1[N+](=O)[O-] (stereo not drawn) 20 µM
Cc1cc(=O)[nH]c(SCC(=O)N2c3ccccc3CC2C)n1 (stereo not drawn) 14.1 µM
Cc1c(Br)cc(C(=O)N2CCCCCC2)c(C)c1C 10 µM
c1cnc(NC2C3CC4CC(C3)CC2C4)nc1 (stereo not drawn) 5.62 µM
